This passage reports Potency results from PubChem BioAssay AID2289 (National Center for Advancing Translational Sciences (NCATS), 2010).

“And” between values parts separate entries of the source, which are not always exact repeats. Identical values can stand only once. About 3,300 (0.97%) of roughly 340,000 compounds were called active. Not shown: some 9% with an inconclusive outcome. The call rests on the fitted dose curve; in most records, active means well fitted inhibition curve with a large enough effect; inconclusive means small, poorly fitted or top-dose-only effect, or effect the other way; inactive means flat fitted curve, though single readings scatter. This is one part of the list.
Potency means the concentration at half of the fitted maximal effect.

This assay can be described thus: qHTS Assay for Modulators of miRNAs and/or Inhibitors of miR-21. Further: nearly all actives have a fitted effect of over 55% in size. Conditions: HeLa miR-21-FLuc reporter, luciferase luminescence, 48 h; actives lower the signal. The gist of the method: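 Compounds were titrated across several concentrations (up to approximately 40 uM) and incubated 48 hours with HeLa miR-21-FLuc reporter cells (miR-21 target sequence downstream of FLuc, endogenous miR-21). Readout was firefly luciferase luminescence after lytic detection reagent.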
On the technique in general: qHTS replaces the single test concentration by a dilution series.
`COc1ccc2nc3oc(C(=O)N4CCCCC4)cc3cc2c1`: the Potency is 1.04 µM (active).

As for `O=C(Nc1ccc(Br)cn1)c1cccc(-c2cc3ccccc3oc2=O)c1`, the Potency was 3.69 µM (active).

Consider `C(=C\c1ccco1)/c1ccc2ccccc2n1`, for which the Potency is 0.656 µM (active).

For the compound `Cc1ccc2c(CN3CCC(C)CC3)cc(=O)oc2c1C`, the Potency is 7.36 µM (active).

`COC(=O)c1sccc1N/N=C/c1ccc(OC)c(OC)c1OC`: the Potency is 6.56 µM (active).

For the compound `Cc1ccc(Nc2ncnc(-n3cccc3)n2)cc1Cl`, the Potency is 2.33 µM (active).

On to `Cc1ccc(/C=N/NC(=O)c2cccs2)cc1[N+](=O)[O-]`, for which the Potency is 4.14 µM (active).

Consider `C/C(=N/NC(=O)c1ccoc1C)C12CC3CC(CC(C3)C1)C2`, for which the Potency was 8.26 µM (active).

As to `COc1ccc(-c2nn(-c3ccccc3)cc2C#N)cc1`, the Potency was 4.14 µM (active).

`COc1ccc(N=Nc2ccc(N)nc2N)cc1`: the Potency is 2.61 µM (active).

For `COc1cc(/C=C2/C(=O)ON=C2C)ccc1OCc1cccc(F)c1`, the Potency is 10.4 µM (active).

Turning to `CCOC(=O)CSc1nc2cc3c(cc2cc1C#N)OCCO3`, the Potency is 0.147 µM (active).

Regarding `Cc1ccc(-c2nn(-c3ccccc3)cc2CO)cc1`, the Potency was 14.7 µM (active).

As for `CCOc1ccc2nc(SCC(=O)N(C)C)[nH]c2c1`, the Potency was 7.36 µM (active).

For `Cc1ccc2nc(-c3ccc(NC(=O)CCN4C(=O)c5ccccc5C4=O)cc3)sc2c1`, the Potency was 0.0927 µM (active).

Regarding `c1ccc(SCc2nc(-c3ccccn3)no2)cc1`, the Potency is 2.82 µM (active).

`O=C(O)c1ccc(N/N=C/c2ccc(-c3cc(Cl)ccc3Cl)o2)cc1`: the Potency was 6.56 µM (active).

On to `CCC(C)c1ccc(OCc2ccc(C(=O)OC)o2)cc1` (stereo unspecified), for which the Potency is 4.65 µM (active).

As for `COc1ccc2nc(SCC(=O)C(C)(C)C)[nH]c2c1`, the Potency is 6.56 µM (active).

For the compound `Cc1ccc(S(=O)(=O)/N=C(/NNC(=O)c2cccc(Cl)c2)c2ccccc2)cc1`, the Potency was 1.85 µM (active).

In the case of `O=C(NCc1ccco1)c1cc(-c2cccs2)on1`, the Potency was 5.85 µM (active).

Take `NC(=O)c1ccsc1NC(=O)c1coc2ccccc2c1=O`: the Potency was 1.17 µM (active).

Take `CCOC(=O)COc1ccccc1C1Nc2ccccc2C(=O)N1c1cccc(Cl)c1` (stereo unspecified): the Potency was 5.85 µM (active).

As for `COc1cccc(COc2ccc3ccc(=O)oc3c2)c1`, the Potency was 7.36 µM (active).

In the case of `CCCc1cc(C(=O)NNC(=S)Nc2cccc(C)c2)cs1`, the Potency is 3.69 µM (active).

On to `COc1ccc2oc(=O)c(C(=O)N3CCN(c4ccccc4C)CC3)cc2c1`, for which the Potency is 2.07 µM (active).

For the compound `Cc1c(C(=O)NC2CCOC2)oc2c(F)cccc12` (stereo unspecified), the Potency was 5.85 µM (active).

Take `C/C(=N\NC(=O)c1cccs1)C(C)(C)C`: the Potency was 4.65 µM (active).

As to `COc1cc(NC(=O)c2ccccc2Cl)ccc1NC(=O)c1cccs1`, the Potency is 2.07 µM (active).

For `Cc1ccc2oc(=O)c(/C=C(\O)c3cccs3)nc2c1`, the Potency was 4.65 µM (active).

Turning to `COc1ccc(OCc2cc(C(=O)N3CCOCC3)no2)c(Cl)c1`, the Potency is 2.07 µM (active).

As to `CC(=O)c1ccc(OCc2cc(C(=O)N3CCOCC3)no2)cc1`, the Potency is 18.5 µM (active).

With `BrCCOCCOc1ccc2ccccc2c1`, the Potency was 18.5 µM (active).

For the compound `Nc1ccc(Nc2nc(-c3cc4ccccc4oc3=O)cs2)cc1`, the Potency is 2.93 µM (active).

For `CC1=C(c2ccc(C)cc2)[N+](=O)C(C)(C)N1[O-]`, the Potency is 3.69 µM (active).

Consider `CCOC(=O)c1cccnc1SCc1cc(=O)n2ccccc2n1`, for which the Potency was 13.1 µM (active).

As to `CCCn1nnc(NC(=O)c2ccc3ccccc3c2)n1`, the Potency was 4.14 µM (active).

`COc1ccc(CN(C(=O)c2cc3ccccc3oc2=O)C2CCS(=O)(=O)C2)cc1OC` (stereo unspecified): the Potency is 5.85 µM (active) and 13.1 µM (active).

For the compound `NC(=O)c1ccsc1NC(=O)c1cc(=O)c2ccccc2o1`, the Potency was 0.329 µM (active).

As for `CC(=O)N(c1nnc(-c2cccc(C)c2)s1)C1CCCC1`, the Potency was 8.26 µM (active).

Consider `O=c1cc(CNc2ccc(Br)cc2)nc2sccn12`, for which the Potency was 18.5 µM (active).

On to `Cc1ccc2nc(/C=C/c3cccc(F)c3)ccc2c1`, for which the Potency was 0.521 µM (active).

`Cc1ccc(OCC(=O)Nc2ccc3c(c2)OCO3)c([N+](=O)[O-])n1`: the Potency was 7.36 µM (active).

Turning to `COc1cc(N/N=C/c2ccc(N(C)C)cc2)ncn1`, the Potency is 0.208 µM (active).

With `O=C(O)c1ccc(N/N=C/c2ccc(-c3ccc(Cl)cc3Cl)o2)cc1`, the Potency was 18.5 µM (active).

As for `Clc1ccc(Cc2nnc(-c3cccs3)o2)cc1`, the Potency was 18.5 µM (active).

As for `Cc1ccc2nc(-c3ccc(NC(=O)CSc4nc(N)cc(=O)[nH]4)cc3)sc2c1`, the Potency is 8.26 µM (active).

Turning to `O=C(/C=C\Nc1ccc2c(c1)OCO2)c1ccc(Cl)s1`, the Potency is 0.464 µM (active).

For the compound `O=C(Nc1ccccc1)Nc1ccc2ccccc2c1`, the Potency is 2.93 µM (active).

With `O=C1NCC2=C1C(c1ccccc1)Nc1ccccc1N2` (stereo unspecified), the Potency was 14.7 µM (active).

Take `Cc1ccc(N(CC(=O)Nc2ccc3c(c2)OCCO3)S(C)(=O)=O)cc1`: the Potency is 10.4 µM (active).

On to `c1ccc(Nc2nc(-c3cccs3)cs2)nc1`, for which the Potency was 0.293 µM (active).

For `O=C(CCN1C(=O)c2ccccc2C1=O)Nc1ccc(-c2nc3ccccc3s2)cc1`, the Potency is 0.261 µM (active).

As to `Oc1ccc(-c2csc(Nc3ccccn3)n2)cc1O`, the Potency is 2.61 µM (active).

For the compound `CCc1cccc2c(C(=O)COC(=O)c3ccccc3)c[nH]c12`, the Potency is 16.5 µM (active).

As to `Cc1cccc(Nc2nc(-c3ccc(O)c(O)c3)cs2)n1`, the Potency is 8.26 µM (active).

On to `Cc1cccc(Nc2nc3c(s2)CCCC3)c1`, for which the Potency is 2.07 µM (active).

In the case of `O=C(/C=C\Nc1ccc2c(c1)OCO2)c1ccc2c(c1)OCO2`, the Potency is 5.85 µM (active).

Take `CN1CCC(Oc2ccc(Sc3ccccc3)cc2)CC1`: the Potency is 5.21 µM (active).

With `O=C(CSc1ccc(-c2ccccc2)nn1)c1ccccc1`, the Potency is 16.5 µM (active).

As to `COc1ccc(/C(N)=N/OC(=O)C2CCCCC2)cc1OC`, the Potency was 2.93 µM (active).

Regarding `CCOc1ccc(/C=N/NC(=O)c2ccoc2C)cc1OC`, the Potency was 7.36 µM (active).

Turning to `O=C(COc1ccccc1Br)Nc1ccc2c(c1)OCCCO2`, the Potency was 0.927 µM (active).

Turning to `Cc1ccc2nc(-c3ccc(NC(=O)CN4C(=O)c5ccccc5C4=O)cc3)sc2c1`, the Potency was 1.65 µM (active).

Turning to `N/C(=N\C(=S)Nc1ccccc1)c1ccccc1`, the Potency was 0.927 µM (active).

With `CC(C)Oc1cccc(C(=O)NC2=NCCS2)c1`, the Potency was 3.69 µM (active).
